The nature of experiment [1]: inhibitors of TNFa-induced NFkB p65 translocation, primary screen, imaging, HUVEC, MLSMR starter and 10KST1 sets (AID 438;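 active = inhibition above 20% together with a positive visual image hit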;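 note: compound added about 3h40 before a 20 min TNFalpha stimulation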;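 for inhibition: signal is the nuclear over cytoplasmic p65 intensity ratio per well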). The settings on record: HUVEC TNFa-induced p65 nuclear translocation; cell count: measured here: nuclei count (cytotoxicity indicator), at 2.08 µM; inhibition: at 2 µM, stronger effect = higher value, 0% TNFa-plus-vehicle, 100% no-TNFa wells.
Experiment [2] in a line: inhibitors of mutant huntingtin aggregation, primary screen, imaging, exon1htt(103Q)mCFP cells, high-content imaging (AID 483).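 For nuclei count: percent of the per-plate median nuclei count of sample wells.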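 Note: compound exposure lasted 3 days before fixation.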 The settings on record: exon1htt(103Q)mCFP cell line, aggregate imaging, at 2 µM; inhibition of aggregation: stronger effect = higher value; nuclei count: measured here: cell count, toxicity.
Experiment [3] is described as follows: inhibitors of E-selectin induction by TNFa, primary screen, imaging, HUVEC, immunofluorescence, MLSMR starter and 10KST1 sets (AID 487;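 active = visually confirmed hit in the image check and inhibition above 20%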;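 for inhibition: signal is fraction of cell area covered by stained E-selectin grains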;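 for nuclei count: 100% = median nuclei count of all wells on the same plate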). The settings on record: HUVEC TNFalpha-induced E-selectin immunofluorescence imaging, at 2 µM; inhibition: stronger effect = higher value; nuclei count: measured here: cell number, toxicity.
For experiment [4], the target named is Voltage-gated potassium channel subunit beta-2 (Rattus norvegicus) (UniProt P62483). As to the kind of experiment: KvBeta enzyme negative modulators, primary screen, biochemical, NADPH fluorescence (AID 622;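 active = fluorescence slope higher than the sample average by over 3 SD, cut at about -0.22 in these data, passing the limit was not always enough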;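 note: slope of raw intensity against log time taken from 70 to 1610 s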). The conditions noted are these: recombinant KvBeta, 4-cyanobenzaldehyde reduction, at 10 µM, stronger effect = higher value.
Chain of Voltage-gated potassium channel subunit beta-2 (Rattus norvegicus) (P62483 whole entry, looked up): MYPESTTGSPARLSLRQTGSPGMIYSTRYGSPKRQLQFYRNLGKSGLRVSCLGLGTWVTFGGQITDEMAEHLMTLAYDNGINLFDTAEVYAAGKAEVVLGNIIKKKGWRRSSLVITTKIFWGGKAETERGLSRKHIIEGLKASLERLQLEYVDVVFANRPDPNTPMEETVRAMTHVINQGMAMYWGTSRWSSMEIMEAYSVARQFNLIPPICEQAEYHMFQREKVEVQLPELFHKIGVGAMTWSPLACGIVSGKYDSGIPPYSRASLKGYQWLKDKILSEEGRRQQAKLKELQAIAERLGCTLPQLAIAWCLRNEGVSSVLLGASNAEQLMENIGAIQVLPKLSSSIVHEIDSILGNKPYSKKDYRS
Experiment [5] shares this target. As to the kind of experiment: KvBeta positive modulators, primary screen, biochemical, NADPH fluorescence (AID 623;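 active = NADPH fluorescence slope more negative than the mean of all samples by about 3 SD, 99.7% confidence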;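 note: fluorescence intensity change per second fitted from 20 to 320 s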). The conditions noted are these: Recombinant KvBeta, NADPH fluorescence decrease slope, 10 min; at 10 µM; stronger effect = lower value.
For experiment [6], the target named is Alpha-2C adrenergic receptor (Homo sapiens) (UniProt P18825). Put plainly: modulators of alpha2C/GIRK thallium flux, primary screen, cell-based, HEK293 alpha2C/GIRK1/2 (AID 624;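 active = fluorescence slope after compound addition differing from the mean of all screened samples at 99.7% confidence, in either direction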;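 note: slope of fluorescence ratio to pre-addition baseline per second over 15 to 24 s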). The conditions noted are these: thallium flux BTC fluorescence, at 10 µM, actives lie on both sides.
Chain of Alpha-2C adrenergic receptor (Homo sapiens) (P18825 whole entry, looked up): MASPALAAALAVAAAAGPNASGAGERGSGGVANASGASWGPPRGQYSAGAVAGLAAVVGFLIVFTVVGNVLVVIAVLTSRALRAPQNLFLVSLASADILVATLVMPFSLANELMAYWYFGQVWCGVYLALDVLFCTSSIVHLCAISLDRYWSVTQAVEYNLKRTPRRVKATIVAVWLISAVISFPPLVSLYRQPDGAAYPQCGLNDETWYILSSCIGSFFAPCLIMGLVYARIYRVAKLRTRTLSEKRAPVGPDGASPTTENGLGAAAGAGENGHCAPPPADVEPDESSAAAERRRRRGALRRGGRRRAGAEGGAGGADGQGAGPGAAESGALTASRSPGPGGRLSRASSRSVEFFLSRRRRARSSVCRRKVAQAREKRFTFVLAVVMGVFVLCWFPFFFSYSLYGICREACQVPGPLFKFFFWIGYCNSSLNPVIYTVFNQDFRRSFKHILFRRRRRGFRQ
A short description of experiment [7]: inhibitors of Sendai virus-induced IRF3 signaling, primary screen, TLR/RLR signaling modifier project, cell-based, Sendai virus stimulus, luciferase, 10K MLSCN set (AID 602276;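 active = inhibition at or above 50% at 10 µM; inactive = inhibition below 50%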;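 note: firefly luciferase from ISG56 promoter only with Renilla not read in this screen; 0% = Sendai virus plus DMSO and 100% = medium plus DMSO without virus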). The conditions noted are these: HEK293 RL24 IRF3 luciferase reporter, at 10 µM, stronger effect = higher value. A general note: Reporter assays use an easily measured gene product as a stand-in for the process of interest.

A short description of experiment [8]: inhibitors of poly I:C-induced TLR3 signaling, primary screen, cell-based, poly I:C stimulus, luciferase, 10K MLSCN set (AID 602277;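 active = inhibition of the reporter signal at or above 50%; inactive = inhibition below 50%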). The settings on record: HEK293-TLR3 RL24 IRF3 luciferase reporter, at 10 µM, stronger effect = higher value.

Activity calls are given as the source filed them.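 Rule for the calls, unless noted: active = visual image review flags a hit and inhibition of aggregation exceeds 20%; inconclusive = visual hit but inhibition at or below 20%; inactive = no hit on visual image review.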

From PubChem BioAssay come the findings set out here.

By inhibition is commonly meant the drop in the measured response relative to a control, in per cent.

Regarding `Fc1ccc(-c2ccc(-c3nn4c(-c5ccco5)nnc4s3)o2)cc1`, in experiment [1], the cell count was 243. Moreover, the inhibition was -2.4% (inactive) in experiment [1], -25.8% (inactive) in experiment [3], -5.55% (inactive) in experiment [7] and -13.1% (inactive) in experiment [8]. The inhibition of aggregation in experiment [2] was 1.7% (inactive). The nuclei count came to 92.7% in experiment [2] and 101% in experiment [3]. Also, in experiment [4], the fluorescence slope is -0.394 (inactive). Further, the NADPH fluorescence slope in experiment [5] was -3e-05 (inactive). For the same molecule, the slope in experiment [6] is 0.00935 (inactive).
In the case of `CCN(CC)Cc1c(C(=O)OC)nnn1-c1nonc1N`, the cell count in experiment [1] came to 476. Besides, the inhibition is -0.2% (inactive) in experiment [1], -18.2% (inactive) in experiment [3], 4.14% (inactive) in experiment [7] and 14.8% (inactive) in experiment [8]. For the same molecule, in experiment [2], the inhibition of aggregation was 13.9% (inactive). In addition, the results for the nuclei count in experiment [2] and in experiment [3] were 99.5% and 107%, respectively. In addition, the fluorescence slope in experiment [4] is -0.504 (inactive). In addition, the NADPH fluorescence slope in experiment [5] was -0.000189 (inactive). In addition, the slope in experiment [6] was 0.00521 (inactive).
In the case of `CCOc1ccccc1NC(=O)CSc1nnc(Cc2cccn2C)n1-c1ccc(F)cc1`, the cell count in experiment [1] turned out to be 529. In addition, the inhibition in experiment [1] is -2.9% (inactive); in experiment [3] it was -55.6% (inactive); in experiment [7], 12.1% (inactive); in experiment [8] it was 31.3% (inactive). The inhibition of aggregation in experiment [2] was -9.7% (inactive). Moreover, the figures for the nuclei count in experiment [2] and in experiment [3] were 93.1% and 109%, respectively. Besides, in experiment [4], the fluorescence slope was -0.577 (inactive). Besides, the NADPH fluorescence slope in experiment [5] is -3.6e-05 (inactive). The slope in experiment [6] is 0.00579 (inactive).
In the case of `Cn1c(=N)n(CC(=O)O)c2ccccc21`, the cell count in experiment [1] worked out at 681. Moreover, the inhibition in experiment [1] was -13.8% (inactive); in experiment [3], -51.5% (inactive); in experiment [7], 9.99% (inactive); in experiment [8], 11.8% (inactive). The inhibition of aggregation in experiment [2] was 6.2% (inactive). For the same molecule, the values for the nuclei count in experiment [2] and in experiment [3] were 114% and 131%, respectively. The fluorescence slope in experiment [4] is -0.595 (inactive). Besides, the NADPH fluorescence slope in experiment [5] was -2.3e-05 (inactive). The slope in experiment [6] was 0.00551 (inactive).
On to `CCOC(=O)Cn1c2c(c(=N)c3ccccc31)CCC2`, for which the cell count in experiment [1] was 565. The inhibition is -7.1% (inactive) in experiment [1], 2% (inactive) in experiment [3], 16% (inactive) in experiment [7] and 20.3% (inactive) in experiment [8]. The inhibition of aggregation in experiment [2] was -0.7% (inactive). Moreover, the nuclei count in experiment [2] was determined as 106%; in experiment [3] it was 103%. Further, the fluorescence slope in experiment [4] is -0.623 (inactive). Besides, the NADPH fluorescence slope in experiment [5] was -3.1e-05 (inactive). The slope in experiment [6] is 0.00442 (inactive).
In the case of `Cn1c(=O)c(=O)n(C)c2cc(S(=O)(=O)N3CCCCC3)ccc21`, the cell count in experiment [1] came to 289. Moreover, the inhibition in experiment [1] was 0.7% (inactive); in experiment [3] it was -3.4% (inactive); in experiment [7] it was 14.8% (inactive); in experiment [8], 14.6% (inactive). The inhibition of aggregation in experiment [2] is 22.5% (inactive). The nuclei count is 83.6% in experiment [2] and 87.6% in experiment [3]. In experiment [4], the fluorescence slope is -0.426 (inactive). Besides, the NADPH fluorescence slope in experiment [5] was -7.3e-05 (inactive). The slope in experiment [6] was 0.00642 (inactive).
`Cc1cc(=O)oc2c1ccc1oc(/C(=N/O)c3ccccc3)c(C)c12`: the cell count in experiment [1] came to 456. In addition, the inhibition in experiment [1] was -19% (inactive); in experiment [3], 1.5% (inactive); in experiment [7], 7.72% (inactive); in experiment [8], 13.6% (inactive). Further, in experiment [2], the inhibition of aggregation is 34.1% (inactive). For the same molecule, the nuclei count came out at 77.6% in experiment [2] and 110% in experiment [3]. Besides, the fluorescence slope in experiment [4] is -0.357 (inactive). Also, the NADPH fluorescence slope in experiment [5] is -3.7e-05 (inactive). Further, the slope in experiment [6] is 0.00542 (inactive).
For the molecule `CCOC(=O)Cc1nnc2c(Nc3ccccc3F)nc3nonc3n12`, in experiment [1], the cell count was 631. In addition, the inhibition in experiment [1] is -9.1% (inactive); in experiment [3], -38.4% (inactive); in experiment [7], 7.74% (inactive); in experiment [8], -15.3% (inactive). Besides, the inhibition of aggregation in experiment [2] is -25.8% (inactive). Moreover, the results for the nuclei count in experiment [2] and in experiment [3] were 119% and 142%, respectively. Also, the fluorescence slope in experiment [4] is -0.582 (inactive). For the same molecule, in experiment [5], the NADPH fluorescence slope was -7e-06 (inactive). Moreover, in experiment [6], the slope is 0.00616 (inactive).
`O=C(O)c1c(Cl)c(Cl)c(Cl)c(Cl)c1C(=O)N1CCOCC1`: the cell count in experiment [1] amounted to 530. For the same molecule, the inhibition in experiment [1] is -10.7% (inactive); in experiment [3], 12.7% (inactive); in experiment [7], 7.47% (inactive); in experiment [8], 5.92% (inactive). The inhibition of aggregation in experiment [2] is -17.6% (inactive). For the same molecule, the nuclei count in experiment [2] and in experiment [3] was 112% in each case. The fluorescence slope in experiment [4] is -0.618 (inactive). In experiment [5], the NADPH fluorescence slope was -3.3e-05 (inactive). The slope in experiment [6] is 0.00588 (inactive).
`CC(=O)N1CCN(S(=O)(=O)c2cccc(C(=O)Nc3ccc4c(c3)CCC4)c2)CC1`: the cell count in experiment [1] amounted to 442. In addition, the inhibition is 10.5% (inactive) in experiment [1], -54.2% (inactive) in experiment [3], 9.87% (inactive) in experiment [7] and 1.5% (inactive) in experiment [8]. In addition, the inhibition of aggregation in experiment [2] was -6.6% (inactive). Further, the nuclei count is 118% in experiment [2] and 111% in experiment [3]. For the same molecule, the fluorescence slope in experiment [4] was -0.385 (inactive). Besides, in experiment [5], the NADPH fluorescence slope was -4e-05 (inactive). The slope in experiment [6] is 0.00306 (inactive).
As to `CCCn1c(SCC(=O)N2CCN(c3ccccc3)CC2)nc2ccccc2c1=O`, the cell count in experiment [1] turned out to be 331. Further, the inhibition was -8.5% (inactive) in experiment [1], 23.2% (inactive) in experiment [3], -9.23% (inactive) in experiment [7] and -10.6% (inactive) in experiment [8]. Besides, the inhibition of aggregation in experiment [2] was -6.7% (inactive). Also, the nuclei count was determined as 101% in experiment [2] and 124% in experiment [3]. In addition, in experiment [4], the fluorescence slope is -0.595 (inactive). For the same molecule, the NADPH fluorescence slope in experiment [5] is 3.4e-07 (inactive). For the same molecule, the slope in experiment [6] was 0.00536 (inactive).
For `O=c1c(-c2ccccc2)coc2c(CN3CCOCC3)c(O)ccc12`, the cell count in experiment [1] turned out to be 335. The inhibition was -2.5% (inactive) in experiment [1], -116% (inactive) in experiment [3], -3.14% (inactive) in experiment [7] and 10.1% (inactive) in experiment [8]. The inhibition of aggregation in experiment [2] was -6.5% (inactive). Also, the nuclei count came out at 108% in experiment [2] and 129% in experiment [3]. The fluorescence slope in experiment [4] was -0.0601 (active). Besides, in experiment [5], the NADPH fluorescence slope is 4.4e-06 (inactive). Also, the slope in experiment [6] is 0.00553 (inactive).
